Assay outcomes from PubChem BioAssay.
The list is not random: actives were taken first. Their share in the collection is about 0.4%.
FMDV FLuc: shows antiviral activity against foot and mouth disease virus; FMDV antiviral cell assay, firefly luciferase signal; Potency, µM (top dose mostly 57.5 µM), for the others: top-dose activity change, negative = inhibition, usual class: inhibitors; actives 0.23% (n = 120,000); AID 1745856; note: nearly all actives have a fitted effect of over 60% in size
FMDV RLuc: FMDV antiviral activity by Renilla signal; FMDV replicon cells, Renilla luciferase signal; Potency, µM (titrated, usually from 57.5 µM), inactives show at the highest dose activity change, negative = inhibition, actives largely listed as inhibitors; actives 0.32% (n = 120,000); note: nearly all actives have a fitted effect of over 55% in size
Active calls of the source: *; u = inconclusive; [ ] = remark or other dose. Calls come from the whole dose curve. % is set by controls: 0 for no effect and ±100 for the full control effect; potency is the fitted concentration of half-maximal effect.

SMILES	FMDV FLuc	FMDV RLuc
COc1ccc(OCC(=O)N2CCC(c3nc4ccccc4s3)CC2)cc1	28µM*	25µM*
O=S(=O)(Nc1cccc(C(F)(F)F)c1)c1ccc(-c2cnc(C3CC3)o2)cc1	u	-90%
Clc1cccc(Nc2nc3nonc3nc2N2CCCCC2)c1	u	6.3µM*
Cc1nc(N2CCC(C(=O)Nc3cccc(Cl)c3C)CC2)c2c(C)c(C)oc2n1	-3%	-3%
Clc1cccc(N2CCN(c3ncnc4c3nc3n4CCCC3)CC2)c1	0%	u
Cc1ccccc1C(=O)Nc1cccc(CCC(=O)N(C)C)c1	28%	15%
COC(=O)CCCc1c(-c2ccccn2)[nH]c2cc(C)cc(C)c12	12%	-4%
CCOc1ccc(CN2CCN(Cc3ccc4c(c3)c3ccccc3n4CC)CC2)cc1	22%	u
O=C(CSc1ccccc1)Nc1cc(Cl)ccc1C(=O)O	42%	16%
O=C(c1n[nH]c(=O)c2ccccc12)N1CCN(CC(F)(F)F)CC1	38%	17%
CCS(=O)(=O)N1CCc2cc(C(=O)Nc3cccc(C(C)=O)c3)ccc21	61%	9%
COc1ccccc1Nc1nc2ccccc2nc1NS(=O)(=O)c1ccc(Cl)s1	1%	2%
O=S(=O)(Nc1nc2ccccc2nc1Nc1cccc(F)c1)c1ccccc1	0%	-6%
CCOc1ccc(Cn2cnc3c2c(=O)n(C)c(=O)n3C)cc1OCC	13µM*	11µM*
Cc1cc(N2CCOCC2)nc(N2CCN(C(=O)Nc3ccccc3)CC2)n1	0%	-4%
O=C(CSc1ccc(N2CCC(C(=O)N3CCCCC3)CC2)nn1)Nc1ccc2c(c1)CCC2	4µM*	3.2µM*
Cc1ccc2c(C=O)c(C)[nH]c2c1	0%	30%
CCOc1ccccc1NC(=O)NCc1ccc2c(c1)CCN2C(=O)c1ccccc1	8.9µM*	7.1µM*
O=S(=O)(Nc1cccc2cccnc12)c1ccc(F)cc1	u	22µM*
CCCCOC(=O)c1cccc(NC(=O)c2cc3ccccc3o2)c1	8.9µM*	-13%
CC(C)N(Cc1ccccc1)C(=O)c1cc2ccc3cccnc3c2[nH]1	25µM*	8.9µM*
CC(=O)C(C(=O)c1ccc(F)cc1)C1c2ccccc2Sc2ccccc21 (stereo not given)	15%	47%
CCCCn1c(=O)[nH]c(=O)c2c1nc(-c1ccncc1)n2C1CCCC1	-11%	-12%
COc1ccc(N2CCN(S(=O)(=O)c3csc(C(N)=O)c3)CC2)cc1	-8%	-15%
COc1ccc(Nc2cc(C)nc(Nc3ccc(NC(=O)CC(C)C)cc3)n2)cc1	u	28µM*
SMILES	FMDV FLuc	FMDV RLuc
COc1cc(OC)c(NC(C)C(=O)N(C)Cc2cccc(F)c2)cc1Cl (stereo not given)	0%	6%
COc1ccc(Nc2cc(C)nc(Nc3ccc(NC(=O)CCc4ccccc4)cc3)n2)cc1	13µM*	u
O=C(Cc1ccc2c(c1)CCCC2)NC1CCCCC1	90%	50%
CCCN1CCN(C(=O)C2CCN(S(=O)(=O)c3ccc4c(ccn4CC)c3)CC2)CC1	1%	5%
Cc1cc(N2CCCCC2)nc(Nc2ccc(NC(=O)Cc3ccccc3)cc2)n1	14µM*	13µM*
CCc1ccc(OCCn2c(C3CC(=O)N(Cc4ccc(F)cc4)C3)nc3ccccc32)cc1 (stereo not given)	-2%	u
COc1cccc(CNC(=O)Cn2ccc3cc(S(=O)(=O)N4CCCC4)ccc32)c1OC	-16%	18%
O=S(=O)(Nc1nc2ccccc2nc1Nc1cccc(F)c1)c1cccc(Cl)c1	3.5µM*	4µM*
O=S(=O)(Nc1nc2ccccc2nc1Nc1ccc(F)cc1)c1ccc(F)cc1	2.5µM*	3.5µM*
CCN(CC)C(=O)CSc1nn(C)c2nc3c(c(=O)n12)C(C)(CC)Cc1ccccc1-3 (stereo not given)	1%	-7%
O=c1c2cnc(N3CCc4ccccc4C3)nc2ccn1-c1cc(Cl)cc(Cl)c1	65%	2%
COc1ccccc1-c1nc(Cn2nnc(C(=O)NCc3ccc(Cl)cc3)c2N)c(C)o1	-13%	-10%
Nc1nccnc1C(=O)NCc1cccnc1	-7%	-16%[1.06 µM]
CCN(Cc1cccs1)C(=O)CCl	-8%	-13%
CCCn1nc(C(=O)Nc2ncc(Cc3cccc(Cl)c3)s2)ccc1=O	28µM*	u
CC(C)(C)c1cc(C(C)(C)C)c2oc(=O)c(-c3nc4ccccc4[nH]3)cc2c1	-18%	-11%
CC(C)(C)c1ccc2c(c1)OCCOCCOc1cc(C(C)(C)C)ccc1OCCOCCO2	28µM*	18µM*
N#Cc1ccc(NCCNC(=O)C2CCCCC2)nc1	u	32µM*
CC(C)(C)c1ccc2c(c1)OCCOCCOCCOCCO2	-11%	-24%
O=C(C1CCN(S(=O)(=O)c2cccs2)CC1)N1CCN(c2cccc(Cl)c2)CC1	3%	-1%
COc1ccc(-c2cnc(C)o2)cc1S(=O)(=O)Nc1ccc(F)cc1	31%	-8%
O=C(Nc1cccc(Cl)c1)c1nc2ccccc2nc1N1CCCC1	-4%	3%
O=C(/C=C/c1ccc(Cl)c(Cl)c1)c1ccccc1OC(F)F	28%	39%
COc1ccc(NC(=O)c2ccc3c(c2)OCC(=O)N3)cc1	89%	13%
COc1ccc(C(=O)Nc2ccc3c(c2)N(C2CCCC2)C(=O)c2ccccc2S3)cc1OC	u	10µM*
SMILES	FMDV FLuc	FMDV RLuc
O=C(O)c1cccc(-c2noc(-c3ccccc3F)n2)c1	2.5µM*	-6%
CCNC(=O)N1CCN(CCCC(c2ccc(F)cc2)c2ccc(F)cc2)CC1	14%[11.5 µM]	u
C=CCNc1nc2c(c(=O)n(C)c(=O)n2C)n1CCC(C)C	28µM*	16µM*
Cc1ccc(C(=O)Nc2nc(-c3nnn(-c4cccc(Cl)c4C)c3C)ns2)cc1C	3.5µM*	5µM*
Cc1ccc(Cl)cc1-n1nnc(-c2nsc(NC(=O)c3ccccc3Cl)n2)c1C	111%	-15%
O=C(OCc1nc(-c2ccc(OC(F)(F)F)cc2)no1)c1ccc2c(c1)OCO2	0%	0%
O=C(O)/C=C/C(=O)c1ccc(Br)cc1	19%	-7%
Cc1ccc(NC(=O)CCC2CCCC2)cc1C	122%	67%
CCOC(=O)c1ccc(N2C(=O)Cc3cc(OC)c(OC)cc3C2c2ccc(OC)cc2)cc1 (stereo not given)	-9%	20%
CCc1ccc(-c2nc(SCC(=O)N3CCCC3c3ccc4c(c3)OCCCO4)n[nH]2)cc1 (stereo not given)	u	28µM*
CCCCCCCCCCSc1ccc(C(C)=O)cc1	0%	27%
O=C(Cn1c(=O)oc2cc(S(=O)(=O)N3CCCCCC3)ccc21)NCc1ccccc1Cl	28µM*	u
CCCCNC(=O)c1cc2n(n1)CCCN(Cc1ccc(C)cc1)C2=O	3%	34%
C/C=C/Cn1c(SCC(=O)OCc2ccccc2)nc2c1c(=O)[nH]c(=O)n2C	-11%	-13%
CCCCCCCCCCCCCCCC[N+](C)(C)C	-27%	-16%
